Laboratory results: publication PMC6925144, “A prospective compound screening contest identified broader inhibitors for Sirtuin 1” (Scientific Reports, 2019)
Whole data set: some 3,200 compounds, median “TSA(with NAD+) / Primary screening (TSA) / delta Tm (K)” near -0.04, cut for the highest 2% near 0.37. What follows is part of a selection rich in the highest values, with near analogues and random picks from the rest.

molecular target: NAD-dependent deacetylase Sirtuin 1 (human, UniProt Q96EB6); assay: primary screen, delta tm; set-up: single well (n = 1, as 'the same TSA'); details: 10 µM
Protocol: A total of 3,192 compounds extracted from the proposed lists were first screened by thermal shift assay (TSA), which determined a melting temperature shift (ΔTm) of Sirtuin 1 upon the addition of a test compound at a concentration of 10 µM (n = 1) with primary hit criteria of ΔTm > 0.45 K or ΔTm < −1.5 K. Primary hits (48 compounds) were retested in the same assay at three concentrations (5, 10, 20 µM, n = 4) for hit confirmation and for dose-dependency check. Secondary hits (41 compounds) were checked their selectivity for Sirtuin 1 based on counterscreening on unrelated protein targets (bovine carbonic anhydrase (CA) and recombinant SH2 domain of hABL1 kinase (ABL1)) at three different concentrations (5, 10, 20 µM, n = 4), which yielded 38 hit compounds, hereafter referred to as TSA hits. The TSA screening above was conducted in the absence of NAD+. As noted, the structure of Sirtuin 1 is different in the presence of NAD+ and substrate. The chemical profile of TSA hits found from the different conditions could be different. […] As a result, 39 TSA hits were found.

NAD-dependent deacetylase Sirtuin 1, sequence (Q96EB6 2-747 limits assumed): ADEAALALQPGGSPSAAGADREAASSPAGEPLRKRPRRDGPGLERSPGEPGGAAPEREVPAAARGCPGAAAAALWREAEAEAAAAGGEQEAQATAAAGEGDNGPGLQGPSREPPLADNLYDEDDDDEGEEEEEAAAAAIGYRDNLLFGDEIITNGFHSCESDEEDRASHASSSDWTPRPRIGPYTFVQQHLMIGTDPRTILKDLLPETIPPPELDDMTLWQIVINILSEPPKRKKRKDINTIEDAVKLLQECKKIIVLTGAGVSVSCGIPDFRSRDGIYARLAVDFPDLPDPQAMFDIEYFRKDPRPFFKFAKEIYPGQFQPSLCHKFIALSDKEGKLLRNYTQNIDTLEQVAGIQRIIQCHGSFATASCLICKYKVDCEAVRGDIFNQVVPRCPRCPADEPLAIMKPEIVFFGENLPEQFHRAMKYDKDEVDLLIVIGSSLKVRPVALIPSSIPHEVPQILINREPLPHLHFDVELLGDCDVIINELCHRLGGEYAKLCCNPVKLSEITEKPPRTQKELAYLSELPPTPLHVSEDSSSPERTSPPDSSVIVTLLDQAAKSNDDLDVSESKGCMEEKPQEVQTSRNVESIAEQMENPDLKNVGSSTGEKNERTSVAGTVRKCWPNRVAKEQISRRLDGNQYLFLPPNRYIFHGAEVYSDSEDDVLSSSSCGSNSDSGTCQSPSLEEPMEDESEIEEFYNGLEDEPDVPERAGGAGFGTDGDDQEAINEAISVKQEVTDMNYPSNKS

Compound	TSA(with NAD+) / Primary screening (TSA) / delta Tm (K)
COc1ccc(N(C)S(=O)(=O)c2cccc(C(=O)Nc3ccc(OC)c(OC)c3)c2)cc1	-0.04
O=C(NC(=S)Nc1ccc(-c2nc3ccccc3[nH]2)cc1)C12CC3CC(CC(C3)C1)C2	0.43
COc1cc(C=C(C(=O)NCC2CCCO2)C(=O)NCC2CCCO2)ccc1OCC(=O)Nc1ccc(C)cc1 (stereo not shown)	-0.15
COc1ccc(CN2C(=O)/C(=C/NNC(=O)CC34CC5CC(CC(C5)C3)C4)c3ccccc3C2=O)cc1	0.06
Cn1c(-c2ccccc2)c(C=O)c2ccccc21	-0.32
O=c1c2ccncc2ncn1CC(O)c1cccc(Cl)c1 (stereo not shown)	-0.03
Cc1nc(COc2ccc(C(=O)Nc3ccc(S(=O)(=O)Nc4cccc(F)c4)cc3)cc2)cs1	-0.14
Cc1sc2nc(-c3cccnc3)nc(N3CCC(C(N)=O)CC3)c2c1C	-0.01
CCc1c(C)c(C#N)c2nc3ccccc3n2c1S	0.46
Cc1ccc(N(C)S(=O)(=O)c2cccc(C(=O)Nc3ccccc3C(F)(F)F)c2)cc1	-0.09
CC(NC(=O)COC(=O)c1cccc(S(=O)(=O)NCc2ccccc2)c1)C12CC3CC(CC(C3)C1)C2 (stereo not shown)	0.05
Cc1sc2nc(-c3cccs3)nc(N3CCC(C(N)=O)CC3)c2c1C	0.53
Cc1ccc(-n2nnnc2SCc2nc3c(cnn3-c3ccccc3)c(=O)[nH]2)cc1	-0.11
CNS(=O)(=O)c1ccc(CCC(=O)Nc2ccccc2Cc2ccccc2)cc1	0.07
C/C(=N/N)c1ccc2c(c1)-c1ccccc1C2	-0.14
Cc1ccc(N(C)S(=O)(=O)c2cccc(C(=O)Nc3ccc4c(c3)C(=O)N(C)C4=O)c2)cc1	0.89
O=C(CN1CCCC2(CC=CCC2)C1)N1CCc2[nH]c3ccccc3c2C1 (stereo not shown)	0.06
CN(CCC#N)C(=O)C(C)(C)c1ccccc1	-0.08
CC1CN(C(=O)/C=C/c2ccc(C(=O)O)cc2)CC(C)(C)O1 (stereo not shown)	-0.13
CC1CCCN(CCCNC(=O)CCc2cc3ccccc3[nH]c2=O)C1 (stereo not shown)	0.11
NC(=O)NCCCCC(=O)Nc1cccc(C(F)(F)F)c1	0.08
O=C1CCCCC(C(=O)Nc2ccc(-c3nc4ccccc4[nH]3)cc2)N1 (stereo not shown)	0.16

Compound	TSA(with NAD+) / Primary screening (TSA) / delta Tm (K)
O=C(COc1ccccc1C(=O)Nc1ccc(S(=O)(=O)Nc2nccs2)cc1)Nc1cccc(C(F)(F)F)c1	0.82
O=C(CCc1ccc2c(c1)OCO2)N1CCc2[nH]c3ccccc3c2C1	-0.01
CNc1cc(C)nc2c(-c3ccccc3)c(C(F)(F)F)nn12	-0.12
CNC(=O)CCNc1ccc2nnc(C(F)(F)F)n2n1	0.08
NS(=O)(=O)c1ccc(C(=O)Nc2ccc3c(c2)-c2ccccc2C3)cc1	0.68
Cc1c(C=C2C(=O)NC(=S)NC2=O)c2ccccn2c1C(=O)c1cccc([N+](=O)[O-])c1	-0.03
CC(C(=O)NC(c1ccccc1)C1CC1)n1cnc2ccccc21 (stereo not shown)	0.05
COc1ccc(NC(=O)c2ccc(NC(=O)c3cnoc3C)cc2)cc1OCc1cccnc1	0.05
CN(c1ccccc1)S(=O)(=O)c1cccc(NCC(=O)Nc2ccc(Br)cc2)c1	-0.01
Cc1nc(N2CCC(C(N)=O)CC2)c2c3c(sc2n1)CCCC3	0.57
Cc1sc2nc(CSc3ccccc3)nc(N3CCC(C(N)=O)CC3)c2c1C	0.49
Cc1ccc(-c2nn(-c3ccccc3)cc2C(=O)Nc2cccc(S(=O)(=O)N3CCOCC3)c2)cc1	0.26
O=C(COC(=O)c1cc(-c2ccc(Cl)cc2)nc2ccccc12)NNC(=O)c1cccs1	0.16
Cc1sc2nc(CN3CCCC3)nc(N3CCC(C(N)=O)CC3)c2c1C	0.12
CC1(C)NC(=O)N(CC(=O)Nc2sc3c(c2-c2nc4ccccc4[nH]2)CCCC3)C1=O	0.37
CCCNc1nnc(S)s1	-0.33
Cc1oc2nc[nH]c(=O)c2c1C(=O)OC(C)C(=O)N1CCOCC1 (stereo not shown)	-0.06
COc1ccc(N2C(=O)/C(=C/NNC(=O)C34CC5CC(CC(C5)C3)C4)c3ccccc3C2=O)cc1	0.18
O=C(Nc1cccc(S(=O)(=O)N2CCOCC2)c1)c1cc(-c2ccccc2)nn1-c1ccccc1	-0.04
COC(=O)C[C@H](N)C(=O)O	0.02
O=c1c2ccccc2ncn1CC(O)c1cccc(F)c1 (stereo not shown)	-0.19
